Results published in the supplement of paper PMC9262897, “Low-cost anti-mycobacterial drug discovery using engineered E. coli” (Nature Communications, 2022).
Where a name gives a salt, the structure may show the parent alone. ± gives the standard deviation of the averaged measurements.

Test system: E. coli TESEC Alr+ wild-type control
Experiment: growth (OD600 after 10 h); higher = more growth (less inhibition)
Settings: compound 0.1 mM; raw OD600 reference: median of DMSO wells 0.241, cell-free background 0.041
Description: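 TESEC Mtb Alr E. coli, or the Alr+ wild-type control, in 384-well plates with Prestwick library compounds at 0.1 mM and 1% DMSO, across arabinose induction levels of 1E3 to 1E7 nM. Growth is read as OD600 after 10 h at 37 °C in triplicate biological replicates.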

SMILES	growth
CN(C)CCc1c[nH]c2ccc(Cn3cncn3)cc12 [Rizatriptan benzoate]	0.24 ± 0.0036
COc1ccc(CCN(C)CCCC(C#N)(c2ccc(OC)c(OC)c2)C(C)C)cc1OC (centres undefined) [Verapamil hydrochloride]	0.185 ± 0.0071
CC1=C(/C=C/C(C)=C/C=C/C(C)=C\C(=O)O)C(C)(C)CCC1 [Isotretinoin]	0.245 ± 0.0032
CCCOc1cc(N)ccc1C(=O)OCCN(CC)CC [Propoxycaine hydrochloride]	0.229 ± 0.005
CO/N=C(\C(=O)N[C@@H]1C(=O)N2C(C(=O)O)=C(COC(C)=O)CS[C@H]12)c1csc(N)n1 [Cefotaxime sodium salt]	0.0395 ± 0.00046
Clc1ccc(Cn2c(CN3CCCC3)nc3ccccc32)cc1 [Clemizole hydrochloride]	0.151 ± 0.0091
COc1ccccc1N1CCN(CCCCNC(=O)c2ccc3ccccc3c2)CC1	0.149 ± 0.0027
CC[C@H](c1ccc(O)cc1)[C@@H](CC)c1ccc(O)cc1 [Hexestrol]	0.0495 ± 0.0091
Cc1cc(N)c2ccccc2[n+]1CCCCCCCCCC[n+]1c(C)cc(N)c2ccccc21 [Dequalinium dichloride]	0.048 ± 0.0004
Clc1ccc(Nc2nnc(Cc3ccncc3)c3ccccc23)cc1 [Vatalanib]	0.104 ± 0.031
NNc1nncc2ccccc12 [Hydralazine hydrochloride]	0.142 ± 0.0062
NC(Cc1cc(I)c(Oc2cc(I)c(O)c(I)c2)c(I)c1)C(=O)O (centres undefined) [Thyroxine (L)]	0.169 ± 0.0037
Cc1onc(-c2c(F)cccc2Cl)c1C(=O)N[C@@H]1C(=O)N2[C@@H]1SC(C)(C)[C@@H]2C(=O)O [Flucloxacillin sodium]	0.228 ± 0.0096
C[C@H](N[C@@H](CCc1ccccc1)C(=O)O)C(=O)N1CCC[C@H]1C(=O)O [Enalaprilat dihydrate]	0.228 ± 0.0039
COCCOC(=O)C1=C(C)NC(C)=C(C(=O)OC/C=C/c2ccccc2)C1c1cccc([N+](=O)[O-])c1 (centres undefined) [Cilnidipine]	0.275 ± 0.0065
CCCNCC(O)COc1ccccc1C(=O)CCc1ccccc1 (centres undefined) [Propafenone hydrochloride]	0.201 ± 0.0092
Cn1nnc2c(C(N)=O)ncn2c1=O [Temozolomide]	0.241 ± 0.006

SMILES	growth
CCc1nn(CCCN2CCN(c3cccc(Cl)c3)CC2)c(=O)n1CCOc1ccccc1 [Nefazodone HCl]	0.0424 ± 0.00076
CC(=O)OCC(=O)[C@@]12OC3(CCCC3)O[C@@H]1C[C@H]1[C@@H]3CCC4=CC(=O)C=C[C@]4(C)[C@@]3(F)[C@@H](O)C[C@@]12C [Amcinonide]	0.185 ± 0.011
COc1ccccc1O [Guaiacol]	0.255 ± 0.0046
C(=C\c1ccccc1)/CN1CCN(C(c2ccccc2)c2ccccc2)CC1 [Cinnarizine]	0.202 ± 0.0048
CCN(CC)C(C)CN1c2ccccc2Sc2ccccc21 (centres undefined) [Ethopropazine hydrochloride]	0.17 ± 0.0058
CC(CCc1ccccc1)NCC(O)c1ccc(O)c(C(N)=O)c1 (centres undefined) [Labetalol hydrochloride]	0.191 ± 0.006
CN(Cc1cnc2nc(N)nc(N)c2n1)c1ccc(C(=O)N[C@@H](CCC(=O)O)C(=O)O)cc1 [Methotrexate]	0.225 ± 0.0067
NS(=O)(=O)c1cc2c(cc1Cl)NC(CC1CCCC1)NS2(=O)=O (centres undefined) [Cyclopenthiazide]	0.236 ± 0.0074
CC1(C)NC(=O)N(c2ccc([N+](=O)[O-])c(C(F)(F)F)c2)C1=O [Nilutamide]	0.216 ± 0.017
CC(=O)O[C@H]1C[C@@H]2CC[C@@H]3[C@H](CC[C@@]4(C)[C@H]3C[C@H]([N+]3(C)CCCCC3)[C@@H]4OC(C)=O)[C@@]2(C)C[C@@H]1N1CCCCC1 [Vecuronium bromide]	0.0818 ± 0.00093
Clc1ccc(C(Cn2ccnc2)OCc2csc3c(Cl)cccc23)c(Cl)c1 (centres undefined) [Sertaconazole nitrate]	0.0563 ± 0.0014
Cn1c(=O)c2c(ncn2C)n(C)c1=O [Caffeine]	0.233 ± 0.0046
C[N+]1(C)CCC(OC(=O)C(O)(c2ccccc2)C2CCCC2)C1 (centres undefined) [Glycopyrrolate]	0.223 ± 0.0096
Clc1cccc(Cl)c1NC1=NCCN1 [Clonidine hydrochloride]	0.245 ± 0.01
Cc1cc(O)c(C(=O)N[C@@H](C(=O)N[C@@H]2C(=O)N3C(C(=O)O)=C(CSc4nnnn4C)CS[C@H]23)c2ccc(O)cc2)cn1 [Cefpiramide]	0.2668 ± 0.0012
C#C[C@]1(O)CC[C@H]2[C@@H]3CCC4=C(CCC(=O)C4)[C@H]3CC[C@@]21C [Norethynodrel]	0.133 ± 0.013
Nc1ccc(O)c(C(=O)O)c1 [Mesalamine]	0.2446 ± 0.0018
